Screening results deposited in PubChem BioAssay by National Center for Advancing Translational Sciences (NCATS).
PNC inhibitor = blocks assembly of the perinucleolar compartment; hit rate 3.1% among 140,000; activity change (PNC), negative = inhibition, % at 10 µM; PC3M PTB-GFP, PNC prevalence imaging, 16 h; active compounds read low;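 active = readout at or below -70, meaning at least 70% loss of cells showing the perinucleolar compartment, a nuclear body marking cancer cells; inconclusive = readout between -30 and a set limit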;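 also: plate controls were DMSO wells for no effect and camptothecin positive control wells for full effect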
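PC3M cells stably expressing PTB-GFP, 750–1000 cells/well, treated 16 h at 37 °C with compound (23 nl of library stock), in duplicate. After paraformaldehyde fixation and Hoechst stain, imaged at 20x; PNC prevalence scored by image analysis.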
ALDH1A1 block = blocks purified human ALDH1A1 activity; P00352; Purified ALDH1A1, NADH fluorescence, propionaldehyde substrate; Potency, µM (titrated, usually from 75.3 µM), for inactives: top-dose activity, negative = inhibition, most hits filed as inhibitors; hit rate 7.3% among 220,000;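 also: potency is read from the fitted curve at half-maximal effect; plate controls were no enzyme wells and a reference inhibitor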
Target sequence (P00352 whole entry, looked up): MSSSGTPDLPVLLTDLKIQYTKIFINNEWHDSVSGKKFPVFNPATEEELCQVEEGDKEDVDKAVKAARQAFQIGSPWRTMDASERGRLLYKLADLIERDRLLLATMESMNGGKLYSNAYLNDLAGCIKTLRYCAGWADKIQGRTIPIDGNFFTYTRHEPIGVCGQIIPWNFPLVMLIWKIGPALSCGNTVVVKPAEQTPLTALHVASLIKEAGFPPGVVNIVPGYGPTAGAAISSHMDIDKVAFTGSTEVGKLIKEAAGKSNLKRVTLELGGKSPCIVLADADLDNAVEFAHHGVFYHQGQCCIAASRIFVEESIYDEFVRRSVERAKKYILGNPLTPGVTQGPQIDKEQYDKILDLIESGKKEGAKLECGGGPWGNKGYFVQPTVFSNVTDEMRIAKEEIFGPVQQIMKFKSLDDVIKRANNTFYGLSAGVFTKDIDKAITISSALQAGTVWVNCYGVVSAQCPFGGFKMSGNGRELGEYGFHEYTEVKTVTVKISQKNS
LMNA splice mod = changes lamin A minigene splicing in HeLa cells; HeLa LMNA splicing GFP/RFP minigene ratio, 48 h; Potency, µM (highest dose often 46.1 µM), for inactives: top-dose ratio change, negative = inhibition, usual class: inhibitors; hit rate 0.01% among 200,000; AID 1487; active = well fitted inhibition curve with a large enough effect in the signal ratio, with a control signal flat, not every such curve was filed as active; inconclusive = small, poorly fitted or top-dose-only effect, or effect the other way, or a change in a side signal; the % refers to the signal ratio; also: potency is read from the fitted curve at half-maximal effect
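S3 HeLa cells stably expressing lamin A-EGFP splicing minigene plus DsRed2, 600 cells/well, 48 h compound exposure at 37C. Laser-scanning cytometry; analysed as GFP (500-530 nm)/RFP (575-640 nm) total intensity ratio; 0.5% DMSO vehicle.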
ALOX12 inhib = 12-hLO (ALOX12) enzyme inhibition | purified 12-hLO, xylenol orange hydroperoxide absorbance | Potency, µM (top dose mostly 57.1 µM), inactives show at the highest dose activity change, negative = inhibition, actives largely listed as inhibitors | hit rate 0.12% among 150,000 | AID 1452; active = well fitted inhibition curve with a large enough effect; inconclusive = small, poorly fitted or top-dose-only effect; also: potency is read from the fitted curve at half-maximal effect; nearly all actives have a fitted effect of over 55% in size
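Hydroperoxide output read as Fe(III)-xylenol orange absorbance, 573-to-405 nm ratio, after 30 min reaction with 40 uM arachidonic acid. Enzyme: 150 nM purified human 12hLO, 15 min compound preincubation; 25 mM Hepes pH 7.0, room temperature.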
HPGD inh = blocks human HPGD enzyme activity | purified HPGD, NADH fluorescence kinetic, PGE2 substrate | Potency, µM, for the others: at the highest dose activity change, negative = inhibition, actives largely listed as inhibitors | hit rate 4.3% among 150,000 | P15428; also: potency is read from the fitted curve at half-maximal effect
Target sequence (P15428 whole entry, looked up): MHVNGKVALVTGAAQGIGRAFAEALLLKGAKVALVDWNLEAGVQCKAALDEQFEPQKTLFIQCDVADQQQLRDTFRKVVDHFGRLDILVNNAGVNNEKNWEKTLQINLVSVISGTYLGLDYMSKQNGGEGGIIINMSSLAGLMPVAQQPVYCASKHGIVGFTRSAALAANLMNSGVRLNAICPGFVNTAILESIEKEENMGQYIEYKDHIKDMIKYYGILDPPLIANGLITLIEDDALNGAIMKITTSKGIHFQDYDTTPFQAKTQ
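NADH formation kinetics: reaction with 30 uM PGE2 and 1 mM NAD+ (final), 20 nM enzyme, Tris-HCl pH 8 with Tween 20, after 15 min compound preincubation at room temperature. Fluorescence change, last versus first of five reads.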
Starred values were filed as active, the others as inactive; u = inconclusive; x = no result shown; [ ] = remark or other dose. Shown are actives, neighbours in structure and some others; about 10% of the full set was active somewhere. Unless noted, calls follow the shape of the dose curve; as a rule, active = well fitted inhibition curve with a large enough effect (not every such curve was filed as active); inconclusive = small, poorly fitted or top-dose-only effect, or another doubt; inactive = no such curve, though single readings can be large or run the other way. Unless noted, % is scaled to controls: 0 for no effect and ±100 for the full control effect.

SMILES	PNC inhibitor	ALDH1A1 block	LMNA splice mod	ALOX12 inhib	HPGD inh
COCCN(C(=O)Cc1cccs1)c1nnc(-c2cccnc2)s1	-100*	u	u	-1%	1%
CCN(CC)c1ccc(NC(=O)c2ccccc2)cc1S(=O)(=O)Nc1ccccc1OC	u	1µM*	u	-5%	1.8µM*
CCOCC(=O)Nc1cc([N+](=O)[O-])ccc1OC	x	22µM*	x	x	x
O=C(NCc1ccccn1)C1COc2ccccc2O1 (stereo unspecified)	10	3%	5%	6%	14µM*
COc1ccc(C(=O)N2CCC[C@@]3(CCN(Cc4ccccc4OC)C3)C2)cc1	x	1%	x	5%	0%
COCCCNC(=O)Cn1c(=O)n(-c2ccc(C)cc2)c(=O)c2c1c1cc(C)ccc1n2C	x	x	11%[46 µM]	x	x
C=CCn1cnc2c(c1=O)c1nc3ccccc3nc1n2/N=C/c1cccc(OC)c1	8	11µM*	u	-5%	-21%
O=C(O)c1ccccc1/C=N\N=C1c2ccccc2-c2ccccc21	x	-2%[13.5 µM]	x	5%[11.4 µM]	-12%
Cc1ccc(/C=N/n2c(-c3cccs3)n[nH]c2=S)cc1	60	u	-5%	-12%	4.5µM*
COc1cc(-c2c(C#N)c(N)nc(SCc3ccncc3)c2C#N)cc(OC)c1OC	u	29%	u	-3%	13µM*
CCOC(=O)OCC1OC(C#Cc2ccc(C(C)(C)C)cc2)C=CC1OC(=O)OCC (stereo unspecified)	x	-8%[13.5 µM]	x	x	x
NCCNC[C@H](O)CO	x	0%[13.5 µM]	x	5%[11.4 µM]	-9%
CCOC(OCC)P(=O)(O)CCCNCc1ccc(Cl)c(Cl)c1	x	2%	x	-3%	-2%
O=C(C1CCCO1)N1CCN(c2c3c(nc4cc(-c5ccc(F)cc5)nn24)CCC3)CC1 (stereo unspecified)	-23	22µM*	7%	-5%	u
O=C(Nc1ccc(F)cc1F)N1CCc2c(sc3c2CCCC3)C1c1ccc(F)cc1 (stereo unspecified)	x	x	1%[46 µM]	x	x
CCCC(=O)Nc1cccc(OCc2cc(=O)n3cccc(C)c3n2)c1	x	x	-17%[46 µM]	x	x
O=C(CN1CCN(S(=O)(=O)c2ccc(Br)cc2)CC1)Nc1ccc(F)cc1F	u	-2%	-10%	-20%	-1%
CCC(=O)N(CCC(Cc1ccccc1)c1ccc2c(c1)OCO2)Cc1ccccc1F (stereo unspecified)	34	u	u	-7%	-10%
COc1cc(NC(=O)c2nc(-c3ccncc3)no2)cc(OC)c1OC	x	x	17%[46 µM]	x	x
N#CC1=C(N)NC(SCC(=O)Nc2ccc(Br)cc2)=C(C#N)C12CCCCC2	28	28µM*	1%	-18%	-11%
COc1cc(OC)c2c(-c3cccc(-c4ccc(OC)c(F)c4)c3)cc(=O)oc2c1	x	u	x	-2%[0.00818 µM]	u
COc1ccccc1NCC(=O)N/N=C/c1cccnc1	u	u	-3%	3%	-21%
CC(Oc1ccc(Cl)cc1Cl)C(=O)NC1=NN(c2ccccc2)C(=O)C1 (stereo unspecified)	1	15%	1%	8.9µM*	-6%
Cc1ccc2c(CN3CCCc4ccccc43)cc(=O)oc2c1C	u	16µM*	-7%	-19%	-14%
COc1ccc(C2C(C(=O)Nc3ccccc3)=C(C)Nc3c(C(=O)Nc4ccccc4)cnn32)cc1 (stereo unspecified)	x	x	-27%[46 µM]	x	x
SMILES	PNC inhibitor	ALDH1A1 block	LMNA splice mod	ALOX12 inhib	HPGD inh
COc1cc(/C=C2/NC(=O)N(Cc3ccccc3F)C2=O)cc(OC)c1OC	x	2.5µM*	x	x	x
COc1ccc(NC(=O)N2CC3(CCN(C(=O)c4ccco4)CC3)C2)cc1	x	16µM*	x	1%	-4%
COC(=O)C1C(O)=C(C=NCc2ccccc2)C(=O)CC1(C)C (stereo unspecified)	59	-3%	1%	3%	-11%
COC(=O)c1ccc(OC(=O)C2CC(=O)N(c3cccc(C)c3)C2)cc1 (stereo unspecified)	-4	18µM*	11%	-4%	u
COc1ccccc1N1CCN(C(CNS(C)(=O)=O)c2cccnc2)CC1 (stereo unspecified)	x	10µM*	21%[9.22 µM]	x	x
Cc1ccccc1NC(=S)NCc1cccs1	u	-2%	9%	-1%	-20%
Cc1cccc(OCCN2C(=O)C(=O)c3cccc(C)c32)c1	-16	0.16µM*	-10%	0%	-15%
CCCOC(=O)c1ccc(NC(=O)c2c(Cl)ccc(Cl)c2OC)cc1	10	u	-18%	-1%	-8%
COc1ccc(C[C@@H]2C(=O)N[C@H](C)C(=O)N(C)[C@@H]3Cc4ccc(cc4)Oc4cc(ccc4O)C[C@H](C(=O)N[C@@H](C)C(=O)N[C@H](C)C(=O)N2C)N(C)C3=O)cc1	x	0%[13.5 µM]	x	-5%[11.4 µM]	-6%
O=C(NC1CCCCC1)C1CCC(CNS(=O)(=O)c2cccc3nsnc23)CC1 (stereo unspecified)	2	u	-6%	1%	-18%
O=C(C1CCC(CNS(=O)(=O)c2cccs2)CC1)N1CCCCC1 (stereo unspecified)	u	u	-10%	-2%	3.2µM*
CCC(Sc1nnnn1-c1ccccc1)C(=O)Nc1nc2ccccc2s1 (stereo unspecified)	-100*	u	u	-10%	-15%
CCOc1ccc(C(C)C)cc1S(=O)(=O)N1CCOCC1	x	8.9µM*	x	x	x
CCS(=O)(=O)NCCc1cc2c(OC)ccc(OC)c2[nH]c1=O	-100*	u	-6%	-2%	-22%
CN(C)S(=O)(=O)c1cccc(-c2cn3cc(Cl)ccc3n2)c1	-83*	u	8%	-2%	u
CC1CCCC2(C1)NC(=S)N(c1ccccc1)N2 (stereo unspecified)	u	u	u	u	-6%
COc1ccc(CC(=O)NC2CCN(Cc3nnnn3C(C)(C)C)CC2)cc1OC	u	25µM*	10%	8%	-6%
O=C(OCn1ncc(Cl)c(Cl)c1=O)c1ccc(C(F)(F)F)cc1	6	3.5µM*	u	0%	-8%
CCOC(=O)c1ccc(N2C(=O)c3n[nH]c(C)c3C2c2ccc(OC)cc2)cc1 (stereo unspecified)	u	-1%	0%	-29%	-18%
COc1cc(NC(=O)c2ccccc2)c(OC)cc1NC(=O)CN1CCN(c2ccccn2)CC1	-12	16µM*	0%	6%	-20%
Cc1ccc(/C=C2\SC(N)=NC2=O)s1	u	-13%	-17%	0%	-23%
O=C(NCCc1ccccc1)c1ccco1	233	-3%	4%	7%	-20%
O=C1CC(Cc2ccccc2)C(=O)N1CCCn1ccnc1 (stereo unspecified)	u	16µM*	-1%	-1%	0%
O=C(COc1ccc2oc(-c3ccccc3)cc(=O)c2c1)Nc1ccccc1	-112*	7%	-9%	-1%	-14%
COc1ccc(Cl)cc1NC(=O)Cn1ccn(Cc2ccc(C)cc2)c(=O)c1=O	x	x	9%[46 µM]	x	x
SMILES	PNC inhibitor	ALDH1A1 block	LMNA splice mod	ALOX12 inhib	HPGD inh
NNC(=O)c1ccc(COc2ccccc2)cc1	-8	2.2µM*	-5%	5%	-19%
C/C(=N\NC(=S)NCCc1ccccc1)c1ccc(Cl)cc1	u	u	-12%	u	-18%
CCc1cc2c(nc1CC)CCN(CC/C(C)=N/O[C@@H](C)CN1CCCCc3nc(C)c(C)cc31)C2	x	6%[13.5 µM]	x	x	x
CCOc1ccc(NC2=NCC(=O)N2Cc2cccs2)cc1	-105*	u	2%	1%	-16%
CCc1nn2c(=O)cc(COC(=O)c3ccccc3NC(=O)COc3ccccc3C)nc2s1	x	x	10%[46 µM]	x	x
COc1ccc(C2NC(=O)NC(O)(C(F)(F)F)C2C(=O)c2ccc(F)cc2)cc1 (stereo unspecified)	-1	u	-4%	-9%	-1%
